Assay results from the supplement of paper PMC10849652.
Targets with a hit are over-represented here; the source holds about 8,800 in all. About 0.5% of all pairs of compound and target were hits. A number with no mark means an inactive call.

Legend:
Assay in all cases: log2 fold change, soluble protein after heating vs DMSO (PISA); higher = thermal stabilisation; K562 lysate, 10 uM; active = over 0.2 and 3.5 SD of the protein, either way, in both replicates (recomputed)
[1] = compound: C#Cc1cccc(Nc2ncnc3cc(OCCOC)c(OCCOC)cc23)c1 [erlotinib]
Procedure, shortened: (§1)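 Thermal stability, expressed as log-two fold change relative to solvent controls, is given from duplicates. Crude K562 extract in PBS pH 7.4 with 1 mM MgCl2, at 1 mg/mL protein, was treated with 10 μM compound for 30 min and heated in aliquots for 3 min across 48°C-58°C. After pooling, adjustment to 0.5% NP-40 at 4°C and centrifugation at 21,000xg for 90 min, supernatant protein was measured by TMTpro 16plex LC-MS/MS with channel sums equalised.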

[2] = compound: C/C(=N\NC(=O)C1=CC(=CC=C1)S(=O)(=O)N2CCOCC2)/C3=C(C=CC(=C3)Cl)O
Procedure, shortened: as §1

[3] = compound: C1=CC(=CC=C1C2=NC3=C(N2)C=C(C=C3)C(=O)N)OC4=CC=C(C=C4)Cl
Procedure, shortened: as §1

[4] = compound: C1=CC2=C(C=CC(=C2)/C=C\3/C(=O)NC(=NCC4=CC=CS4)S3)N=C1
Procedure, shortened: as §1

[5] = compound: C1=CC2=NC=CN=C2C=C1/C=C/3\C(=O)NC(=O)S3
Procedure, shortened: as §1

[6] = compound: C1=CC=C(C=C1)C2=NC(=C(N2)C3=CC=NC=C3)C4=CC(=C(C=C4)Cl)O
Procedure, shortened: as §1

[7] = compound: C1=CC=C2C(=C1)C3=NNC4=CC=CC(=C43)C2=O
Procedure, shortened: as §1

[8] = compound: C1CCN(C1)C(=O)NC2=CC=CC(=C2)NC3=NC=C(C(=N3)NCCC4=CN=CN4)Br
Procedure, shortened: as §1

[9] = compound: C1CN(CCC1(CC2=CC=C(C=C2)Cl)N)C3=NC=NC4=C3C=CN4
Procedure, shortened: as §1

[10] = compound: C1COCCN1CCN2C3=CC=CC=C3N=C2NC(=O)C4=CC(=CC=C4)[N+](=O)[O-] [IRAK-1-4 Inhibitor I]
Procedure, shortened: as §1

[11] = compound: C=CC(=O)N1CCC[C@@H](n2nc(-c3ccc(Oc4ccccc4)cc3)c3c(N)ncnc32)C1 [ibrutinib]
Procedure, shortened: as §1

[12] = compound: CC(=O)c1cnc2ccc(-c3cc(Cl)c(O)c(Cl)c3)nc2c1N[C@H]1CC[C@H](CN(C)C)CC1
Procedure, shortened: as §1

[13] = compound: CC(C)(C)Cn1c(N)nc2ccc(-c3[nH]c(C(C)(C)C)nc3-c3ccc(F)cc3)nc21 [ralimetinib]
Procedure, shortened: as §1

[14] = compound: CC(C)(O)CC(=O)NCCn1ccc2ncnc(Nc3ccc(Oc4cccc(C(F)(F)F)c4)c(Cl)c3)c21
Procedure, shortened: as §1

[15] = compound: CC(C)C1=C2N=C(C=C(N2N=C1)NCC3=CC=CC=C3)NCCCCCCN
Procedure, shortened: as §1

[16] = compound: CC1=C(C(CC(=O)N1)C2=CC=C(C=C2)C(F)(F)F)C(=O)NC3=C(C=C4C(=C3)C=NN4)F
Procedure, shortened: as §1

[17] = compound: CC1=C(C2=C(C=C1)C(=O)C3=CC=CC=C3N2CCCN)C
Procedure, shortened: as §1

[18] = compound: CC1=C(C=C(C=C1)NC(=O)C2=CC(=CC=C2)C(C)(C)C#N)NC3=CC4=C(C=C3)N=CN(C4=O)C
Procedure, shortened: as §1

[19] = compound: CC1=C(C=C(C=C1)NC(=O)C2=CC(=CC=C2)N(C)C)NC(=O)C3=CC=C(C=C3)O
Procedure, shortened: as §1

[20] = compound: CC1=CC=C(C=C1)SC2=C3C=C(SC3=CN=C2)C(=O)N
Procedure, shortened: as §1

UniProt Q92889, sequence (Q92889 whole entry, looked up): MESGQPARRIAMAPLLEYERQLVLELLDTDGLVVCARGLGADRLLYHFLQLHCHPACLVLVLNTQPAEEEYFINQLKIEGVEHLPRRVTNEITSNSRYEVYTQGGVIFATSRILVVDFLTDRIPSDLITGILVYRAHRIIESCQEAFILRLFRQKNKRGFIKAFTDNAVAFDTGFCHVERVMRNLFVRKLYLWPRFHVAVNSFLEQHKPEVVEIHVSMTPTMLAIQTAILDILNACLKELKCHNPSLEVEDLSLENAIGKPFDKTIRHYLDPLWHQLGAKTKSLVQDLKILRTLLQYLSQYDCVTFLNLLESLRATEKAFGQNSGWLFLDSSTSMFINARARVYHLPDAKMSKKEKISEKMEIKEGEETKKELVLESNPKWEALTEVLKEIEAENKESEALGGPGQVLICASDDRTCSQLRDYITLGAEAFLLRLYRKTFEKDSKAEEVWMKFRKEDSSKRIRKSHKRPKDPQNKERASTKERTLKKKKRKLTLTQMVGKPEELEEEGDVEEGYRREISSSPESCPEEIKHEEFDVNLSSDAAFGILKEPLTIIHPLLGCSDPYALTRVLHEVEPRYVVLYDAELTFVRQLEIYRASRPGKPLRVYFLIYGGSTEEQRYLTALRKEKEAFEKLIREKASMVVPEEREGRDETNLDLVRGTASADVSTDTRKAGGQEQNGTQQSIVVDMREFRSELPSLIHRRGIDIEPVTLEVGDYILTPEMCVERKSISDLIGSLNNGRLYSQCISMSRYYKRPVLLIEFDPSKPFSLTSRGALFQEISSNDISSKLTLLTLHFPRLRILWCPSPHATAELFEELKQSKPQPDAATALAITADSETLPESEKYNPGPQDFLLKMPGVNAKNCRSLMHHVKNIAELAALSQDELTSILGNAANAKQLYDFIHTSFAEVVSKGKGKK
UniProt P37268, sequence (P37268 whole entry, looked up): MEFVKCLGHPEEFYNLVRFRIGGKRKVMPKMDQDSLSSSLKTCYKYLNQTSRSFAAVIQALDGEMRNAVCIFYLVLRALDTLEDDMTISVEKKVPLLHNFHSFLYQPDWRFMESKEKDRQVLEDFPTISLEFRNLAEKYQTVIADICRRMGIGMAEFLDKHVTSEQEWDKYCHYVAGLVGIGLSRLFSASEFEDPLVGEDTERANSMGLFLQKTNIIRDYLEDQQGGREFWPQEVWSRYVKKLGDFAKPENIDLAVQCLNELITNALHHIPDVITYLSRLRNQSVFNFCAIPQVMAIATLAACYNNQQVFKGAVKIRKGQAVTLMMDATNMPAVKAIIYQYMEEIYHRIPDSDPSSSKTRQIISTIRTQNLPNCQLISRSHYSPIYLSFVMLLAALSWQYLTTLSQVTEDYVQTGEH
UniProt Q9NVI1, sequence (Q9NVI1 whole entry, looked up): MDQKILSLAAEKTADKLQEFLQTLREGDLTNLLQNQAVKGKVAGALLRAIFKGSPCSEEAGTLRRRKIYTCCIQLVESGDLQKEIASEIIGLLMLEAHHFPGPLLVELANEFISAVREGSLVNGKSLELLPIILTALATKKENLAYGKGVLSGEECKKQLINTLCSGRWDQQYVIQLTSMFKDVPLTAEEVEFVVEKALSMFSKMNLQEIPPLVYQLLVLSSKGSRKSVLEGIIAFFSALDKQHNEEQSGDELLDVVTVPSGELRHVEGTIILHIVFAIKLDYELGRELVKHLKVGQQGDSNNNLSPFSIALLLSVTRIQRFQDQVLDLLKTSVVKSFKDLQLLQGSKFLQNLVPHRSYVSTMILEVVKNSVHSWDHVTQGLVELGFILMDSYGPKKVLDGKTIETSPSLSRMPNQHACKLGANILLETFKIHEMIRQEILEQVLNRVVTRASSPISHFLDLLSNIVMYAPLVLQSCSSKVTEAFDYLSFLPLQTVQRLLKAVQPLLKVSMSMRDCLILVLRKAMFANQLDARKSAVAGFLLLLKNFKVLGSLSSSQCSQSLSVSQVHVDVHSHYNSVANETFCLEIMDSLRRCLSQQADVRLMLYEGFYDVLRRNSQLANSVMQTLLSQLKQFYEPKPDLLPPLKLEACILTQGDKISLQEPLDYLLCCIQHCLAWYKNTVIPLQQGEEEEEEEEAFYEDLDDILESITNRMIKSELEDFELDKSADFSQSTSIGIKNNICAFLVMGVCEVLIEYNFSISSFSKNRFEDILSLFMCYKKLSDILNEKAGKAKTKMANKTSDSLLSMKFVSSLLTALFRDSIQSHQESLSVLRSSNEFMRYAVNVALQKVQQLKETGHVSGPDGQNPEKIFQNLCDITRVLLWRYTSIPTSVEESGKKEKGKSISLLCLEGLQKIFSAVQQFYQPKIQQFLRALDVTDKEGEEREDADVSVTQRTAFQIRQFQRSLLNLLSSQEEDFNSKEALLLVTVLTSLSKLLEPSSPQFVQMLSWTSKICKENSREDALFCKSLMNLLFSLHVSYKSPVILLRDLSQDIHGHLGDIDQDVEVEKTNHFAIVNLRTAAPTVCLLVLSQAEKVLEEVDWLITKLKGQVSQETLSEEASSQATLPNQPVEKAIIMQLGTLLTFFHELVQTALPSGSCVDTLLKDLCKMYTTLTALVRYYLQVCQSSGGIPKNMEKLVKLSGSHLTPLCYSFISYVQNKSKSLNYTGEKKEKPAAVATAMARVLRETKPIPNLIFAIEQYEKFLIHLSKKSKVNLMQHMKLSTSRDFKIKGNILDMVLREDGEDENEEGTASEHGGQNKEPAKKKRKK
UniProt Q9NV70, sequence (Q9NV70 whole entry, looked up): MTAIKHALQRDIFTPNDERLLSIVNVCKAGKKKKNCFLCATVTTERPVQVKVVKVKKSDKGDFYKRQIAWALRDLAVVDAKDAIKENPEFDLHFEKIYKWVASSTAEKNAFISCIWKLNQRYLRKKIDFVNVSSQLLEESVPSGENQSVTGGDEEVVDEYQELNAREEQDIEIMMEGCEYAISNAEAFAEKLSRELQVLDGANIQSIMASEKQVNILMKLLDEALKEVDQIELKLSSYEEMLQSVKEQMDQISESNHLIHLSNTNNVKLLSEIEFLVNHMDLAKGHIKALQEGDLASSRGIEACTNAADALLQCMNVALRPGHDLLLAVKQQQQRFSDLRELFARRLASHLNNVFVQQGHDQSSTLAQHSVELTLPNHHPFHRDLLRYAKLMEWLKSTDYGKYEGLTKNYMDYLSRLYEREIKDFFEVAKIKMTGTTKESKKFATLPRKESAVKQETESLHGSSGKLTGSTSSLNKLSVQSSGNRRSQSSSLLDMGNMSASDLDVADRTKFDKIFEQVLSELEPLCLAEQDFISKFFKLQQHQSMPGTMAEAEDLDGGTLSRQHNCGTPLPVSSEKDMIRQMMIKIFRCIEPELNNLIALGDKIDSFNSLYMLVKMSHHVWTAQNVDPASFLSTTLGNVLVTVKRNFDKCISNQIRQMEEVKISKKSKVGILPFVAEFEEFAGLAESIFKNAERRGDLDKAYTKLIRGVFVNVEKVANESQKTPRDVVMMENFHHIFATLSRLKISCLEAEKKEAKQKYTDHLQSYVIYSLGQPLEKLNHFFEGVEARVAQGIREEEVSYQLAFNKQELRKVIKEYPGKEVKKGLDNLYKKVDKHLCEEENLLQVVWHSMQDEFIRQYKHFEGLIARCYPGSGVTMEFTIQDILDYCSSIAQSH
UniProt P07814, sequence (P07814 whole entry, looked up): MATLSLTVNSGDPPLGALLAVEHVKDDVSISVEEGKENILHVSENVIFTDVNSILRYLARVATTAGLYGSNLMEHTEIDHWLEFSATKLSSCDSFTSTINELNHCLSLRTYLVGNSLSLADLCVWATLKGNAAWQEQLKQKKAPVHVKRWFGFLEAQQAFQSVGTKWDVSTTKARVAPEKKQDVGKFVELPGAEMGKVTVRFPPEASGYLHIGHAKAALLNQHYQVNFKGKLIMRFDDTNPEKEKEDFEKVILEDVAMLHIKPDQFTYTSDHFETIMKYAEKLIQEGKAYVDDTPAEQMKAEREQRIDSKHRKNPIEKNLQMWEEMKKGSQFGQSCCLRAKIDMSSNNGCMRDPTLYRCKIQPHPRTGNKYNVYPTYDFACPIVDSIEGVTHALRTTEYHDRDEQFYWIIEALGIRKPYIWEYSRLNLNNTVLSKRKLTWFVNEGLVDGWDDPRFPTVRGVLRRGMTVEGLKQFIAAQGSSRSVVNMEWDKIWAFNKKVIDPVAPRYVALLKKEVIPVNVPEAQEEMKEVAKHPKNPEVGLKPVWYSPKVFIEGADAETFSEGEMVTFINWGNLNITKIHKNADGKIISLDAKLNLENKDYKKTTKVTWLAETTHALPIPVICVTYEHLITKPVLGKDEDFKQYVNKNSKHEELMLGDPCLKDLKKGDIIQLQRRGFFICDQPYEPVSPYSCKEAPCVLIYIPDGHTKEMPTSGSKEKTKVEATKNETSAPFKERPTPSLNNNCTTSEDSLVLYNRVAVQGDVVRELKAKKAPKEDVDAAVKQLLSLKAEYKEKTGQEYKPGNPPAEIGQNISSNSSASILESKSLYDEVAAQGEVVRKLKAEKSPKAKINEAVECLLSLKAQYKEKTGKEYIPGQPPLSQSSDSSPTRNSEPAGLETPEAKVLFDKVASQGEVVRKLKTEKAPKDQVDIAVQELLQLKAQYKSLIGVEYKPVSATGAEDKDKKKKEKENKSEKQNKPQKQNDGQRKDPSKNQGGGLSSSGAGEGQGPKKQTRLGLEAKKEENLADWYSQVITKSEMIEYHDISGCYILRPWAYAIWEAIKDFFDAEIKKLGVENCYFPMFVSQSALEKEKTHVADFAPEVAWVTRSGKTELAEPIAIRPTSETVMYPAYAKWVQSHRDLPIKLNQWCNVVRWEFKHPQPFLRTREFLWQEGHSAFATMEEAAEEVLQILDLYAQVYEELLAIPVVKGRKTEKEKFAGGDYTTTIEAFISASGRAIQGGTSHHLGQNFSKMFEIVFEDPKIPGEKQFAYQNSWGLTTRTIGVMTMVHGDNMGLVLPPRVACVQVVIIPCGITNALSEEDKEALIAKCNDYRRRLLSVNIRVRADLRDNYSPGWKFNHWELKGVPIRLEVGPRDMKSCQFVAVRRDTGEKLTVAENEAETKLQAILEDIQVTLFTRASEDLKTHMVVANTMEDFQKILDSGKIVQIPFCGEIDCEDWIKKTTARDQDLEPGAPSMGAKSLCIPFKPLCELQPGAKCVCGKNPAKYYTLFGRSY

Target | log2 fold change [1] | log2 fold change [2] | log2 fold change [3] | log2 fold change [4] | log2 fold change [5] | log2 fold change [6] | log2 fold change [7] | log2 fold change [8] | log2 fold change [9] | log2 fold change [10] | log2 fold change [11] | log2 fold change [12] | log2 fold change [13] | log2 fold change [14] | log2 fold change [15] | log2 fold change [16] | log2 fold change [17] | log2 fold change [18] | log2 fold change [19] | log2 fold change [20]
EEF1AKMT4 (UniProt P0DPD7) | 0.057 | 0.097 | 0.073 | 0.025 | 0.039 | -0.021 | -0.081 | -0.019 | 0.08 | 0.107 | 0.023 | -0.012 | -0.003 | -0.053 | 0.003 | -0.006 | -0.055 | -0.029 | -0.029 | 0.069
EPRS (UniProt P07814) | 0.028 | 0.032 | -0.007 | 0.01 | 0.014 | 0.017 | -0.026 | 0 | -0.004 | -0.006 | -0.018 | 0.002 | 0.01 | 0.026 | 0.02 | -0.014 | 0.02 | -0.004 | 0.046 | 0.019
ESYT2 (UniProt H7BXI1) | -0.056 | 0.037 | -0.017 | 0.042 | -0.025 | -0.022 | -0.076 | -0.005 | -0.008 | 0.019 | 0.035 | -0.022 | 0.003 | -0.039 | -0.04 | 0.046 | 0.05 | 0.015 | -0.025 | -0.044
ERCC4 (UniProt Q92889) | -0.008 | -0.04 | 0.033 | 0.015 | -0.021 | -0.003 | -0.096 | -0.006 | 0.051 | 0.029 | -0.02 | 0.027 | -0.028 | 0.006 | 0.059 | -0.021 | -0.029 | 0.013 | 0.025 | -0.054
EXOC1 (UniProt Q9NV70) | 0.05 | -0.005 | -0.047 | -0.009 | 0.074 | -0.035 | -0.043 | 0.014 | -0.016 | -0.011 | -0.043 | 0.012 | 0.04 | -0.004 | -0.023 | -0.022 | 0.016 | -0.026 | 0.032 | -0.011
FNTB (UniProt P49356) | -0.03 | -0.038 | 0.011 | 0.013 | -0.034 | -0.005 | -0.02 | 0.028 | -0.022 | -0.006 | -0.018 | 0.005 | 0.03 | -0.013 | -0.022 | -0.036 | -0.026 | -0.011 | 0.038 | -0.013
ERBIN isoform 8 (UniProt Q96RT1) | 0 | -0.002 | -0.008 | 0.044 | -0.032 | -0.001 | -0.034 | 0.007 | 0.023 | -0.034 | 0.029 | -0.011 | -0.003 | 0.01 | -0.003 | -0.037 | 0.012 | -0.007 | 0.019 | -0.01
FTSJ3 (UniProt Q8IY81) | 0.064 | -0.157 | 0.002 | -0.014 | -0.028 | 0.025 | 0.065 | 0.012 | 0.022 | -0.018 | 0.05 | 0.005 | 0.026 | -0.033 | 0.086 | 0.016 | -0.037 | -0.01 | 0.002 | 0.04
ESPL1 (UniProt Q14674) | 0.147 | 0.019 | 0.074 | -0.086 | 0.009 | -0.011 | 0.054 | -0.025 | 0.006 | -0.028 | -0.076 | -0.335 | 0.002 | 0.01 | 0.04 | -0.005 | -0.036 | -0.04 | 0.076 | -0.371 (active)
FANCI (UniProt Q9NVI1) | 0.012 | -0.031 | -0.056 | 0.013 | 0.021 | -0.001 | -0.051 | -0.008 | -0.009 | 0.013 | -0.024 | 0.022 | 0.02 | -0.024 | -0.038 | -0.021 | 0.026 | 0.002 | 0.033 | 0.014
EAPP (UniProt Q56P03) | 0.012 | 0.349 (active) | 0.018 | 0.098 | 0.073 | 0.011 | -0.094 | 0.024 | 0.103 | -0.014 | -0.105 | 0.025 | -0.1 | -0.059 | -0.035 | 0.037 | -0.037 | -0.015 | 0.052 | -0.042
FDFT1 (UniProt P37268) | -0.002 | -0.072 | -0.038 | 0.176 | 0.001 | 0.211 | 0.115 | 0.005 | 0.024 | -0.014 | -0.004 | -0.014 | -0.014 | 0.018 | 0.013 | -0.034 | -0.028 | -0.02 | 0.017 | 0.012
FOXK1 (UniProt P85037) | 0.014 | -0.029 | 0.038 | 0.013 | -0.057 | -0.011 | 0.007 | -0.036 | 0.013 | -0.014 | 0.033 | 0.005 | 0.082 | 0.063 | -0.011 | 0.018 | 0.007 | -0.025 | -0.001 | 0.011
ENO1 isoform 2 (UniProt P06733) | -0.02 | -0.039 | -0.035 | -0.021 | -0.016 | -0.003 | -0.066 | -0.033 | 0.027 | 0.015 | -0.043 | 0.008 | 0.02 | -0.07 | 0.028 | -0.009 | -0.013 | 0.023 | -0.002 | -0.015
DST (UniProt Q03001) | 0.025 | -0.035 | 0.046 | -0.03 | -0.042 | 0 | -0.16 | -0.046 | 0 | 0.04 | 0.007 | -0.031 | -0.034 | -0.098 | 0.021 | -0.052 | -0.054 | 0.049 | 0.063 | -0.046
GALNT2 (UniProt Q10471) | -0.028 | 0.005 | -0.098 | 0.054 | -0.004 | -0.04 | -0.056 | -0.045 | 0.002 | -0.012 | -0.004 | 0 | 0.006 | 0.022 | -0.005 | 0.015 | 0.031 | -0.041 | -0.012 | -0.016
